Screening results (PubChem)
Tau ThT inhib: inhibitors of human tau fibril formation, thioflavin T binding; hit rate 2.1% among 270,000; Potency, µM (doses to about 57.4 µM), most hits filed as inhibitors; AID 1460; P10636; recombinant tau K18 P301L, heparin-induced fibrillization, ThT fluorescence; further: nearly all actives have a fitted effect of over 55% in size
Target sequence (P10636 561-689 P618L limits assumed): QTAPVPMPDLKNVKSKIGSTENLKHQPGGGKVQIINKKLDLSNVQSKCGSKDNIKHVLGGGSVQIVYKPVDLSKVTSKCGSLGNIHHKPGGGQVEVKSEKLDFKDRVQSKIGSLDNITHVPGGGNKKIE
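Aggregation was driven by heparin (20 uM final) acting on recombinant tau […] bearing P301L in 100 mM sodium acetate pH 7; fibrils were detected with Thioflavin T.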
Tau fluor cs: counter-screen for tau fibril formation inhibitors; tau K18 P301L Alexa594 fluorescence, heparin fibrillization; hit rate 0.93% among 280,000; Potency, µM (doses to about 57.7 µM); further: nearly all actives have a fitted effect of over 55% in size
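Human tau K18 P301L (15 uM unlabeled, 0.24 uM Alexa 594-labeled) in 100 mM sodium acetate pH 7 with 20 uM heparin, 6 hr at 37 C. ThT 30 uM added, 1 hr ambient; Alexa 594 FP and total fluorescence read at 555/632 nm.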
Tau FP inhib: blocks human tau fibril formation measured by polarization. Potency, µM (highest dose often 57.7 µM), usual class: inhibitors. AID 1468. K18 P301L tau heparin fibrillization, Alexa594 FP, 6 h. hit rate 0.39% among 280,000. P10636; further: nearly all actives have a fitted effect of over 55% in size
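Heparin (20 uM) drove fibril formation of recombinant tau K18 P301L, 15 uM unlabeled with 0.24 uM Alexa 594 label, for 6 hr at 37 C in 100 mM sodium acetate pH 7. Fluorescence polarization (555/632 nm) read 1 hr after 30 uM ThT.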
Coupling enz: inhibits coupling enzyme system, counter-screen for aldolase hits; coupling enzyme system counterscreen, AmpLite Red fluorescence; activity change, negative = inhibition, % at 58.2 µM, hits read low; hit rate 0.67% among 290,000; AID 2472; in the data active means activity change below about -30%
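Coupling enzymes only (glyceraldehyde-3-phosphate) + compound, at 57.5 uM final, 10 min RT; add substrate/coupling/AmpLite Red mix, 20 min RT; fluorescence ex 525/em 598 nm. Actives flag coupling-system interference.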
Large screens that a line does not name were inactive; ! = not active in a repeat; [ ] = remark or other dose. Only some compounds are listed: those with a hit (about 2.7% of all), similar ones and a draw of the others. Unless noted, the call rests on the fitted dose curve; in most records, active means well fitted curve in the direction sought with a large enough effect; inconclusive means small, poorly fitted or top-dose-only effect, or another doubt; inactive means no such curve, though single readings can be large; an effect the other way counts as inactive or inconclusive.

O=C(O)c1cc(O)c2c(c1)[C@H]([C@H]1c3cc(C(=O)O)cc(O)c3C(=O)c3c(O[C@@H]4OC(CO)C(O)C(O)C4O)cccc31)c1cccc(O[C@@H]3OC(CO)C(O)C(O)C3O)c1C2=O (stereo partly drawn)	Tau ThT inhib 22µM, Tau fluor cs inconclusive, Tau FP inhib inconclusive, Coupling enz -39
C[C@@H](c1ccccc1)N1C(=O)[C@@H]2[C@H]3C(=CC[C@H]2C1=O)C(=O)[C@H]1O[C@H]1[C@H]3O	Tau ThT inhib inconclusive, Tau FP inhib inconclusive
Cc1ccc(Cn2c(=O)c3cccnc3n(CC(=O)Nc3cccc(C(F)(F)F)c3)c2=O)cc1	Tau FP inhib 18µM!
Cc1ccc(CSc2nc3cccnc3n2Cc2ccc(C(=O)NCCc3cccs3)cc2)cc1	none (no result: Coupling enz)
COc1cccc(C(=O)NC(=S)Nc2ccc(N3CCCC3)cc2)c1	Tau ThT inhib 11µM, Tau fluor cs inconclusive
COc1ccc(N=Cc2nc(-c3ccco3)oc2O)cc1	Tau ThT inhib 16µM, Tau fluor cs inconclusive
Cc1ccc2nc(/C(C#N)=C/c3ccc(O)c(O)c3)[nH]c2c1	none (no result: Tau ThT inhib, Tau fluor cs, Tau FP inhib)
CC(Sc1nnc2ccc3ccccc3n12)C(=O)Nc1ccc(Cl)cc1 (stereo not drawn)	none (no result: Coupling enz)
O=C(CSc1cnc2ccccc2n1)c1ccc(F)cc1	Tau ThT inhib 14.1µM
CCOC(=O)c1nnc2c(-c3ccc(Cl)cc3)c(C)nn2c1C	Tau ThT inhib 7.9µM (no result: Coupling enz)
CN(CCc1ccc(Cl)c(Cl)c1)CC(O)COc1ccc(NS(C)(=O)=O)cc1 (stereo not drawn)	none (no result: Coupling enz)
O=C(Cc1ccc(Cl)cc1)c1c(O)cc(O)cc1O	Tau ThT inhib inconclusive, Tau fluor cs 16µM[quencher]
O=C(COc1ccc(S(=O)(=O)N2CCOCC2)cc1)Nc1ccccc1Cl	none (no result: Tau ThT inhib, Tau fluor cs, Tau FP inhib)
Cc1ccc(NC(=O)CCSc2nc(-c3ccc4c(c3)OCO4)cc(C(F)(F)F)n2)cc1	Tau fluor cs inconclusive, Tau FP inhib inconclusive (no result: Coupling enz)
CCc1c(C)[nH]c2c1C(=O)[C@H](CN1CCOCC1)CC2	none (no result: Tau ThT inhib, Tau fluor cs, Tau FP inhib)
COc1cc(OC)c(C2CC(=O)N3CN(c4ccccc4C)CSC3=C2C#N)cc1OC (stereo not drawn)	Tau ThT inhib 28µM, Tau FP inhib 32µM
CN(C)c1ccc(N=Cc2nc(-c3ccccc3)oc2OC(=O)c2ccccc2)cc1	Tau ThT inhib inconclusive
O=C1CC(c2ccccc2)Cc2[nH]c(=O)c(C(=O)Nc3cccc(Cl)c3)cc21 (stereo not drawn)	none (no result: Coupling enz)
COc1ccc(C(=O)/C=C/Nc2ccc([N+](=O)[O-])cc2C)cc1OC	Tau ThT inhib 1.6µM, Tau fluor cs inconclusive, Tau FP inhib inconclusive
O=c1/c(=C\c2cccnc2)sc2nc3ccccc3n12	Tau ThT inhib inconclusive
CCN(CC)c1ccc(/C=N/Nc2nc3ccccc3[nH]2)cc1	Tau ThT inhib 3.2µM, Tau fluor cs 7.9µM[quencher], Tau FP inhib inconclusive
C(=N\Nc1nc2ccccc2[nH]1)/c1ccc2c(c1)OCO2	Tau ThT inhib 7.9µM, Tau fluor cs inconclusive
C[C@@](Cc1ccc(O)c(O)c1)(NN)C(=O)O	Tau ThT inhib 14µM!, Tau fluor cs inconclusive, Tau FP inhib inconclusive
COc1ccc(N=C2C(=Nc3ccc(OC)cc3)N(c3ccc(OC)cc3)C(=S)N2C(=O)c2ccc(OC)cc2)cc1	Tau ThT inhib 28µM
O=c1c2sc3ccccc3c2n(Cc2ccccc2Cl)c(=O)n1Cc1ccccc1	Tau FP inhib inconclusive (no result: Coupling enz)
Cc1cc(C)c(C(=O)COc2cccnc2[N+](=O)[O-])cc1C	Tau ThT inhib 14µM, Tau fluor cs inconclusive, Tau FP inhib inconclusive
COc1ccc2ccccc2c1C1CC(=O)N2CN(C3CCCCC3)CSC2=C1C#N (stereo not drawn)	Tau ThT inhib 28µM, Tau FP inhib inconclusive
CCc1cc(=O)oc2c(C)c(OCC(=O)Nc3ccc(S(=O)(=O)N(CC)CC)cc3)ccc12	Tau fluor cs inconclusive (no result: Coupling enz)
Cc1ccc(OCC(=O)c2ccc(Cl)s2)c([N+](=O)[O-])n1	Tau ThT inhib 14µM, Tau fluor cs inconclusive, Tau FP inhib inconclusive
COc1ccccc1N1CCN(C(=O)c2cc3c(=O)n(Cc4ccco4)ccc3nc2C)CC1	none (no result: Coupling enz)
CC(=O)N1CCN(c2ccc(NC(=O)/C=C/c3ccccc3)cc2)CC1	Tau ThT inhib 2.5µM
COc1ccc(NC(=O)CC2C(=O)N(c3cccc(OC)c3)C(=O)N2CCC2=CCCCC2)cc1 (stereo not drawn)	Tau fluor cs inconclusive (no result: Coupling enz)
N#Cc1cccc(CS(=O)(=O)c2nnnn2C2CCCCC2)c1	none
CC1(C)Nc2ccc(O)cc2-c2c1ssc2=S	Tau ThT inhib 11µM, Tau fluor cs inconclusive, Tau FP inhib inconclusive
Cc1ccc2nc(/C(C#N)=C/c3ccc(-c4cccc(Cl)c4)o3)[nH]c2c1	Tau fluor cs inconclusive (no result: Coupling enz)
Cc1ccc(CN2CCC(CNC(=O)Nc3c(C)cccc3C)C2)cc1 (stereo not drawn)	none (no result: Coupling enz)
N[C@H](C(=O)O)c1ccc(O)c(C(=O)O)c1	none
COCCCn1c(N)c(-c2nc3ccccc3n2C)c2nc3ccccc3nc21	Tau ThT inhib 18µM, Tau fluor cs 16µM[quencher], Tau FP inhib inconclusive
NC(=S)N/N=C/c1c(O)ccc2ccccc12	Tau fluor cs inconclusive (no result: Tau ThT inhib)
CCc1nnc(NC(=O)c2ccc(Cl)nc2)s1	Tau ThT inhib inconclusive
CCC1CN(C(=O)C2CCN(S(=O)(=O)c3c(C)noc3/C=C/c3ccccc3F)CC2)c2cc(Cl)ccc2O1 (stereo not drawn)	Tau FP inhib inconclusive (no result: Coupling enz)
C=CCN1C=C2C(=O)C(C)(OC(=O)CCC(=O)OC)C(=O)C(Br)=C2C=C1c1ccc(OC)cc1 (stereo not drawn)	Tau ThT inhib 14µM!, Tau FP inhib inconclusive, Coupling enz -41!
COCCN1C=C2C(=O)C(C)(OC(=O)CCC(=O)OC)C(=O)C(Br)=C2C=C1c1ccc(OC)cc1 (stereo not drawn)	Coupling enz -30
O=C(Nc1cccc2nsnc12)c1ccc(-c2cccc(Cl)c2)o1	Tau ThT inhib inconclusive, Coupling enz -40
CCOC(=O)c1c(C)oc2nc(C)nc(N(C)Cc3ccccc3)c12	none (no result: Coupling enz)
COC(=O)C/C=C\[C@@H](C)[C@@H](/C=N\OCC[C@H]1C=C[C@H](OC(C)=O)[C@@H](COC(C)=O)O1)NS(=O)(=O)c1ccc(C)cc1	none
C=CCn1c(N/N=C/c2ccc(O)cc2)nc2ccccc2c1=O	Tau fluor cs 16µM[quencher], Tau FP inhib inconclusive
CNc1ncncc1-c1ccc(C(=O)N(C)C)cc1	none
C=CCSC(=C(C#N)C#N)c1cc2c([nH]1)CCCC2	Tau ThT inhib 10µM, Tau fluor cs inconclusive
N#C/C(=C/c1ccc(O)c(O)c1)C(=O)OC/C=C/c1ccccc1	Tau ThT inhib 11µM, Tau fluor cs 11µM[quencher], Tau FP inhib inconclusive (no result: Coupling enz)
CCOc1ccc(NC(=O)Nc2cc(C(=O)O)ccc2N2CC3CC(C2)c2cccc(=O)n2C3)cc1 (stereo not drawn)	none (no result: Tau ThT inhib, Tau fluor cs, Tau FP inhib)
O=C(Nc1ccccc1N1CCCCC1)c1ccc(Cl)c([N+](=O)[O-])c1	none
CNc1nc2[nH]c(=O)c3c(c2s1)OC(N)=C(C#N)C3c1cccc(F)c1 (stereo not drawn)	Coupling enz -51
CN1c2ccccc2C(C)(C)C12C=Nc1c(cc(N3CCOCC3)c3ccccc13)O2 (stereo not drawn)	Tau ThT inhib inconclusive, Tau fluor cs inconclusive, Coupling enz -66
Cc1ccc(C(=O)Nc2ccc(N3CCCC3)cc2)c(C)c1	Tau ThT inhib 14µM
